In the library only some 12% were active in any assay of this set; here they are far more common.
BAZ2B inh = qHTS Assay for Inhibitors of BAZ2B. 360,000 tested, 4.4% active. Potency, µM (series often up to 114 µM), for inactives: at the top dose activity change, negative = inhibition, actives largely listed as inhibitors. AlphaScreen BAZ2B-H3K14Ac peptide displacement. AID 504333, 2011; further: on the % scale 0 is the no-effect control and ±100 the full control effect; nearly all actives have a fitted effect of over 60% in size
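AlphaScreen displacement of biotin-H3(5-23)K14Ac peptide (50 nM final) from BAZ2B (50 nM final) in PBS pH 7.4, 0.01% Tween-20; complex preformed 30 min RT, then compounds (top 110 uM) 30 min RT, beads 20 min dark.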
HP1b binding inh = HTS for Inhibitors of HP1-beta Chromodomain Interactions with Methylated Histone Tails. Chromobox protein homolog 1 (Homo sapiens), P83916. AlphaScreen HP1-beta / biotin-H3K9me3 peptide binding. Potency, µM (top dose mostly 114 µM), for the others: at the highest dose activity change, negative = inhibition, most hits filed as inhibitors. 390,000 tested, 0.56% active. AID 540317, 2011; further: nearly all actives have a fitted effect of over 70% in size
Target sequence (P83916 whole entry, looked up): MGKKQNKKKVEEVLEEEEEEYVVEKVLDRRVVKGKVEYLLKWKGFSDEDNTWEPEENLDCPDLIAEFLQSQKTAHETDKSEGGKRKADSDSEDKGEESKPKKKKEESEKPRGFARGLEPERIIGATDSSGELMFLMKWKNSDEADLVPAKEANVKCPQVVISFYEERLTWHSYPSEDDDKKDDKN
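Compound inhibition of the preformed complex between 50 nM HP1-beta and 50 nM biotinylated H3K9me3 peptide was read by AlphaScreen. Buffer was PBS pH 7.4 with 0.01% Tween-20. Incubations ran 30 min at room temperature, with 10 ug/mL donor/acceptor beads.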
Sfp PPTase inh = qHTS Assay for Inhibitors of Bacillus subtilis Sfp phosphopantetheinyl transferase (PPTase); Biochemical Sfp PPTase activity, qHTS; Potency, µM, for inactives: largest response in the series, negative = inhibition, usual class: inhibitors; 310,000 tested, 3.5% active; AID 1490, 2009;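 further: the enzyme is Sfp with the accession as filed and its product quenches rhodamine fluorescence; 0% = enzyme reaction without inhibitor and -100% = no enzyme wells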
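With Hepes-Na pH 7.6 buffer containing 10 mM MgCl2, Sfp (15 nM) modified BHQ-2-YbbR (12.5 uM) using rhodamine-CoA (5 uM). Two reads 30 minutes apart at 525/598 nm yielded each well's rate.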
PLK1 PBD inh = qHTS for Inhibitors of PLK1-PDB (polo-like kinase 1 - polo-box domain): Primary Screen. Serine/threonine-protein kinase PLK1 (Homo sapiens), P53350. Plk1 PBD binding of FITC phosphopeptide, fluorescence polarization. Potency, µM, for inactives: max response, negative = inhibition, hits mostly inhibitors. 360,000 tested, 2.8% active. AID 720504, 2013; further: series mostly up to about 57 µM; on the % scale 0 is the no-effect control and ±100 the full control effect; nearly all actives have a fitted effect of over 65% in size
G9a inh = qHTS Assay for Inhibitors of Histone Lysine Methyltransferase G9a; 350,000 tested, 8.8% active; Potency, µM (series often up to 102 µM), for inactives: at the top dose activity, negative = inhibition, actives largely listed as inhibitors; G9a H3K9 monomethylation, AlphaScreen, 2 h; further: on the % scale 0 is the no-effect control and ±100 the full control effect; nearly all actives have a fitted effect of over 75% in size
Target sequence (Q96KQ7 913-1193 limits assumed): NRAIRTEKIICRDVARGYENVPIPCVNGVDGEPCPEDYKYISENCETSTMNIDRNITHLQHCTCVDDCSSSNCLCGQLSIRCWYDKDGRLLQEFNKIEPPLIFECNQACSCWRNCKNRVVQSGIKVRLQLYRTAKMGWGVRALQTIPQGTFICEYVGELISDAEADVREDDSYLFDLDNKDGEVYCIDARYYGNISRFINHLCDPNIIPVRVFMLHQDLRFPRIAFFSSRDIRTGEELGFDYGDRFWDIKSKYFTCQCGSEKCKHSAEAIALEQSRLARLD
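G9a (20 nM) was preincubated 15 min with compound, then reacted 2 h at room temperature with 500 nM biotin-H3K9 peptide and 20 µM SAM. Monomethyl-H3K9 detected by AlphaScreen using anti-H3K9me1 antibody.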
JMJD2A Tudor = qHTS Assay for Inhibitors of JMJD2A-Tudor Domain; AlphaScreen JMJD2A-Tudor / H3K4me3 peptide binding; Potency, µM (titrated, usually from 114 µM), for inactives: top-dose activity change, negative = inhibition, usual class: inhibitors; 390,000 tested, 4.4% active; further: on the % scale 0 is the no-effect control and ±100 the full control effect; nearly all actives have a fitted effect of over 50% in size
Active calls of the source: *; ? = inconclusive; · = no result shown; [ ] = dose if it differs, or a comment. The call rests on the fitted dose curve; in most records, active means well fitted curve in the direction sought with a large enough effect; inconclusive means small, poorly fitted or top-dose-only effect, or another doubt; inactive means no such curve, though single readings can be large; an effect the other way counts as inactive or inconclusive. Potency means the concentration at half of the fitted maximal effect.

SMILES | BAZ2B inh | HP1b binding inh | Sfp PPTase inh | PLK1 PBD inh | G9a inh | JMJD2A Tudor
COc1ccc(OCC(=O)N2CCN(C(=O)c3cccc(OC)c3)CC2)cc1 | -17.1% | 35.3% | · | · | 4.3%[59 µM] | -0.3%
Cc1cc(S(=O)(=O)N2CCCC(N(C)CCc3ccccn3)C2)c(C)cc1Cl (stereo not drawn) | -36.1% | 33.8% | -10.5% | -3.3% | · | -4.7%
Cc1ccc2nc(NC(=O)c3nc(SCc4ccccc4C)ncc3Cl)sc2c1 | 0.5% | 34.3% | · | · | 8.7%[59 µM] | -11.6%
O=C(COc1ccc([N+](=O)[O-])cc1)Nc1ccc(N2CCN(C(=O)c3ccco3)CC2)cc1 | 25.1µM* | 52.1% | -6.5% | -0.5% | · | -14.4%
COc1ccc(-c2nc(CS(=O)CC(=O)NCCc3ccc(OC)c(OC)c3)c(C)o2)cc1 (stereo not drawn) | -9.9% | 50.1% | 4.4% | -13.7% | 19.0% | -16.8%
O=C(COc1cccnc1[N+](=O)[O-])c1ccc(Cl)s1 | 39.8µM* | ? | 2µM* | 15µM* | · | 39.8µM*
Clc1ccc(OCc2nn3c(-c4ccco4)nnc3s2)cc1 | ? | -20.0% | ? | 23.8µM* | ? | -19.9%[11.4 µM]
CC(=O)N1c2ccc(S(=O)(=O)N(C)C3CCCCC3)cc2CC1C (stereo not drawn) | -21.3% | 49.7% | 9.8% | -11.0% | 5.4% | -0.7%
O=Cc1ccc(-c2ccccc2C(=O)O)o1 | -22.5% | 11.2% | 11.0% | -4.2% | ? | -2.6%
CCOc1ccccc1Nc1nc(N)nc(CN(C)C2CCCCC2)n1 | 17.8µM* | 36.7% | -8.8% | -7.2% | -9.7%[59 µM] | 50.1µM*
CCOc1ccccc1NC1=NCC(=O)N1Cc1ccc(F)cc1 | ? | 13.2% | 4.0% | -12.3% | 50.1µM* | -14.6%
Cc1[nH]c2ccccc2c1/C=N/NC(=O)CNC(=O)c1ccccc1 | -1.9% | 12.5% | -3.7% | -1.0% | · | -6.1%
COc1ccc(-c2csc(NC3CCCCC3)n2)c(OC)c1 | -35.1% | ? | -27.0% | ? | 44.7µM* | ?
O=C(OCC#CCSc1nnc(-c2cccc3ccccc23)o1)c1ccccc1F | · | · | · | · | · | 38.8%
Cc1ccc(C(=O)NC(=S)NNC(=O)c2ccc([N+](=O)[O-])cc2)cc1 | -0.3% | 3.1% | 14.3% | -17.1% | 23.6%[0.501 µM] | -27.9%
CCN(c1ccc(C)cc1C)S(=O)(=O)c1nnc(NC(=O)c2ccc(F)cc2)s1 | -37.8% | 12.0% | · | · | -7.0%[59 µM] | -26.0%
COc1ccc(C)cc1NC(=O)N1CCN(c2nnc(C)c3c(C)n(-c4ccccc4)nc23)CC1 | -4.9% | 13.7% | · | · | 7.1%[59 µM] | -4.3%
O=c1c2cc3c(cc2[nH]c(=S)n1Cc1ccco1)OCO3 | -24.6% | 23.1% | 20µM* | -14.4% | 39.8µM* | -6.9%
Cc1ccc(CC(=S)N2CCOCC2)cc1 | 5.1% | -19.5% | 35.5µM* | 18.9µM* | 8.91µM* | -5.6%
O=S(=O)(c1ccccc1Cl)N1CCN(c2nc(-c3cccs3)nc3ccccc23)CC1 | · | 45.8% | · | · | · | -2.0%
CCCN(CCC)C(=O)CSc1nnc2cc(C)c3cc(C)cc(C)c3n12 | -20.4% | 43.5% | · | · | 2.51µM* | 15.8µM*
C/C(=N\Nc1nc(C)cc(-c2ccccc2)n1)c1ccc(C)o1 | ? | 18.2% | 0.5% | 1.5% | 15.3% | -25.9%
CCOC(=O)N1CCC(NC(=O)C2=CCN(S(=O)(=O)c3ccccc3)CC2)CC1 | -11.1% | 37.0% | 8.5% | 0.6% | -31.5% | -14.1%
CCN(CC)CCSc1nc(O)c(-c2ccccc2)c(=O)n1-c1ccccc1 | -16.9% | 37.3% | 16.0% | -7.7% | 5.7% | 4.5%

Screens from PubChem BioAssay.
